Screen size: about 3,300 compounds; about 280 (8.5%) were called active.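 Rule for the calls: active = mean growth inhibition over the two runs of 50% or more; inactive = mean growth inhibition under 50%.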 For the sample, actives were picked, then their nearest neighbours and some compounds at random.

A short description of the experiment: A549 NSCLC cell proliferation inhibitors – ATP luminescence, human non-small cell lung line, primary screen (AID 371).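 Note: compound exposure lasted 72 h before the ATP read; 0% = untreated cell signal and 100% = no luminescence left.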 As to conditions: at 10 µM, active compounds read high.
Consider `COc1ccccc1-n1c(=O)c2c3c(sc2n2c(SC)nnc12)CCC3`, for which the growth inhibition is 6.85% (inactive).

For the compound `CC(C)OCCCn1c(=N)c(C(N)=S)cc2c(=O)n3ccccc3nc21`, the growth inhibition is 42.5% (inactive).

Take `O=C(c1ccccc1F)N1CCC(N2CCCCCC2)CC1`: the growth inhibition was 2.62% (inactive).

Turning to `CCOC(=O)c1cnn2c1[nH]c(=O)c1ccccc12`, the growth inhibition was 7.89% (inactive).

Consider `COc1cccc(/C(O)=C2\C(=O)C(=O)N(c3ccccn3)C2c2ccccc2OC)c1` (configuration not stated), for which the growth inhibition is 6.79% (inactive).

Take `OCCOCCNc1ncnc2c1cnn2-c1ccccc1`: the growth inhibition is 5.28% (inactive).

In the case of `C1CCC(C(CC2CCCCN2)C2CCCCC2)CC1` (configuration not stated), the growth inhibition is 91.8% (active).

With `CCOC(=O)c1cc2c(=O)n3cccc(C)c3nc2n(Cc2cccnc2)c1=N`, the growth inhibition was 1.61% (inactive).

In the case of `CCCCCCc1cc2cc(C(=O)NC)c(=N)oc2cc1O`, the growth inhibition was 87.4% (active).

Consider `COCCNC(=O)c1c(N)n(CCC2=CCCCC2)c2nc3ccccc3nc12`, for which the growth inhibition is 91.2% (active).

With `c1ccc2c(N3CCCCC3)nc(N3CCCCC3)nc2c1`, the growth inhibition is 25.8% (inactive).

On to `CCOC(=O)CNC(=O)Nc1ccccc1C(=O)OC`, for which the growth inhibition was -3.41% (inactive).

Regarding `C=CCOC(=O)C1=C(C)NC(SCC(=O)N(CC)CC)=C(C#N)C1c1ccco1` (configuration not stated), the growth inhibition is 21.8% (inactive).

In the case of `CCCSc1nnc(NC(=O)Nc2ccccc2)s1`, the growth inhibition was 45.3% (inactive).

For `Cc1nc(-c2c(-c3ccc(O)cc3O)noc2C(F)(F)F)cs1`, the growth inhibition was 41.5% (inactive).

As for `COC(=O)c1ccc(Cn2nnc3c(sc4nc(N5CCOCC5)c5c(c43)CCCC5)c2=O)o1`, the growth inhibition was 3.34% (inactive).

Consider `CC(C)(C)C1CCC2(CC1)C(C#N)=C(SCC(=O)Nc1ccccc1)NC(=O)C2C#N` (configuration not stated), for which the growth inhibition is 70.2% (active).

Take `O=C(O)CCCc1ccccc1`: the growth inhibition was -1.26% (inactive).

For the compound `O=C(c1ccc(F)cc1)N1CCC(N2CCCCCC2)CC1`, the growth inhibition is 0.08% (inactive).

For `COc1ccccc1-c1nnc2sc(COc3ccccc3)nn12`, the growth inhibition is 22% (inactive).

Take `C=CCOc1nc(-c2ccncc2)nc2ccccc12`: the growth inhibition was 18.5% (inactive).

Turning to `CN1CCN(CCCCC(=O)c2ccccc2)CC1`, the growth inhibition is 6% (inactive).

In the case of `c1ccc(C2Nc3ccccc3-c3nc4ccccc4n32)nc1` (configuration not stated), the growth inhibition was 26% (inactive).

Regarding `O=C(NCCc1ccccc1)/C(=N\O)c1ccccc1`, the growth inhibition is 10.9% (inactive).

For the compound `CCCCNC(=O)C(C#N)c1nc2ccccc2nc1N1CCN(Cc2ccc3c(c2)OCO3)CC1` (configuration not stated), the growth inhibition is 11.1% (inactive).

For `N=c1ncn(CC(O)CN2CCOCC2)c2nc(N3CCOCC3)[nH]c12` (configuration not stated), the growth inhibition was -5.31% (inactive).

`CCn1c(SCC(=O)Nc2ccccc2C(=O)OC)nnc1-c1ccc(N)cc1`: the growth inhibition is -4.2% (inactive).
